A number with no mark means an inactive call.

UniProt Q70EL2, sequence (Q70EL2 whole entry): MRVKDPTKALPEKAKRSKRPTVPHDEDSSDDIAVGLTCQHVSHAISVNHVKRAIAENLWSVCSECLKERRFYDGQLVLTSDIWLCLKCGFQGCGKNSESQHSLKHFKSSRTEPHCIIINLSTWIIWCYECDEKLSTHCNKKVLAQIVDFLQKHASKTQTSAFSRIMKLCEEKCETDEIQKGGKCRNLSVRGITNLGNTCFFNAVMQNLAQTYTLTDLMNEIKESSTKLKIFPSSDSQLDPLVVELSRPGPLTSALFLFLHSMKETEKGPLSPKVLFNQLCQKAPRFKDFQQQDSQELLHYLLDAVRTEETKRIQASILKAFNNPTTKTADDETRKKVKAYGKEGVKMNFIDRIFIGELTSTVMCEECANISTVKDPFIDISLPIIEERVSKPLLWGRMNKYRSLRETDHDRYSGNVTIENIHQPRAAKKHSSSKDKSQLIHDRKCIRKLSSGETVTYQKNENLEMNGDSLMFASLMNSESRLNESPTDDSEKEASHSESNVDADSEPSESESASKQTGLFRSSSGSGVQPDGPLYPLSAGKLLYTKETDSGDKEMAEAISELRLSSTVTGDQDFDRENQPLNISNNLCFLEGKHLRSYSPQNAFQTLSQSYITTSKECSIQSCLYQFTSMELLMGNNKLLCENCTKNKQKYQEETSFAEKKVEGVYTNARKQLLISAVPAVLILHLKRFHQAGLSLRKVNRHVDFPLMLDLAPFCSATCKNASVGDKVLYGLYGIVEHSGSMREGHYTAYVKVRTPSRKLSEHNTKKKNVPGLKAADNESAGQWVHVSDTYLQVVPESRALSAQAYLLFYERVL
UniProt P54578, sequence (P54578 whole entry): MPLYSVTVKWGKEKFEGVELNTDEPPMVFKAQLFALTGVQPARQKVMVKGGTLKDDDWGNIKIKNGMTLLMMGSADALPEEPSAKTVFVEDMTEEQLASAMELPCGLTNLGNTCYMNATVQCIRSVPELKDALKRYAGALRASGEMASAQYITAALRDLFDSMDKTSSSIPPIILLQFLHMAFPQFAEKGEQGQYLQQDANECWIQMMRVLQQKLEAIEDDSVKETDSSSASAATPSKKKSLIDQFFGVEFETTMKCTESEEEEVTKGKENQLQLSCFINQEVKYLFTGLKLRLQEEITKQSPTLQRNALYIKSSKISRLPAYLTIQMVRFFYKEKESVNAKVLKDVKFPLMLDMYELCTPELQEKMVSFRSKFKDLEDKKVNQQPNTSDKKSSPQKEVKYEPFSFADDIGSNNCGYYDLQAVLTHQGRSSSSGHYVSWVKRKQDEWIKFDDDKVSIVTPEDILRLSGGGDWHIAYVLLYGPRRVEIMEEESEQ
UniProt Q92905, sequence (Q92905 whole entry, looked up): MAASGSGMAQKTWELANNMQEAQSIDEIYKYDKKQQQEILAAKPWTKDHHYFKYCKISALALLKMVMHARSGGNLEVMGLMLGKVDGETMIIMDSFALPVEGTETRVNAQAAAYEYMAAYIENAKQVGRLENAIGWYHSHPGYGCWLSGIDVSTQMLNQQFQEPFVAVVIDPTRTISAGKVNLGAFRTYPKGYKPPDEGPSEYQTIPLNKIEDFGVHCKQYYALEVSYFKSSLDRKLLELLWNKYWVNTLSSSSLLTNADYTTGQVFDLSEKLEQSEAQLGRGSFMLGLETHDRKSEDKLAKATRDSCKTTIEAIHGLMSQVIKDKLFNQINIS
UniProt Q9P2H5, sequence (Q9P2H5 whole entry): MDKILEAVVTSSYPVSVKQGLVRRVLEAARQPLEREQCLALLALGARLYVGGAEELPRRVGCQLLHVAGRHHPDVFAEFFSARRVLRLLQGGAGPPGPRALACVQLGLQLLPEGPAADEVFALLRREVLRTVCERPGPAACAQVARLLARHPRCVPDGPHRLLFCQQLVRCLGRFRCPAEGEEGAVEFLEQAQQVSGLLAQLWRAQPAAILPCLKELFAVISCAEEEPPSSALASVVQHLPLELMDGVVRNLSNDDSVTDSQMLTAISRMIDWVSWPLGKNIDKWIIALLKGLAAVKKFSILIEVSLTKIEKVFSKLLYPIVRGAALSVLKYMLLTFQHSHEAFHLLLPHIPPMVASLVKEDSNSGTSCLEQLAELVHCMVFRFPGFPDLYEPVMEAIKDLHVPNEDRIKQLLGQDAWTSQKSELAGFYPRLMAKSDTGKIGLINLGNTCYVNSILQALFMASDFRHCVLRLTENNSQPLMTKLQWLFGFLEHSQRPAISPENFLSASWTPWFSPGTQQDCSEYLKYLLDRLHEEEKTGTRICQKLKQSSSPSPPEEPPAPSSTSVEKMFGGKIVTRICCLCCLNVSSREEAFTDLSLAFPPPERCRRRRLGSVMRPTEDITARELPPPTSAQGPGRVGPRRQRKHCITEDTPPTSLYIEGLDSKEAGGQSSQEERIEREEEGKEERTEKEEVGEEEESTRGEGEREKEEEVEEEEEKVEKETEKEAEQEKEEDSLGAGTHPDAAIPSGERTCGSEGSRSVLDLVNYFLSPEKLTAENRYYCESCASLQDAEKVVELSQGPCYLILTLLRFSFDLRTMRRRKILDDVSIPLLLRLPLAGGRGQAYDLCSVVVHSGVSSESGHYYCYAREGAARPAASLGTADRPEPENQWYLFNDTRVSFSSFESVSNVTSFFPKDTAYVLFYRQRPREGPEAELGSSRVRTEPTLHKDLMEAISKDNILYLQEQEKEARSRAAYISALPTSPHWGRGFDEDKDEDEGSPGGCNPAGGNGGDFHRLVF
UniProt O00487, sequence (O00487 whole entry): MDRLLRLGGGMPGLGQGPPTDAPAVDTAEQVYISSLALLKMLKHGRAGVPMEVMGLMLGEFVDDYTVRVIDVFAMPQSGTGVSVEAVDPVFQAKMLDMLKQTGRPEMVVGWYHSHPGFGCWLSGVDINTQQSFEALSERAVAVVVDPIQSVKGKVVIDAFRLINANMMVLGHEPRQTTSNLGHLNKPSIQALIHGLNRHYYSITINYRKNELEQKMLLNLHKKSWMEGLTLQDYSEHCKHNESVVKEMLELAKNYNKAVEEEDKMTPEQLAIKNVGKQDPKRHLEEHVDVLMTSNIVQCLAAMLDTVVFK
UniProt Q93009, sequence (Q93009 whole entry, looked up): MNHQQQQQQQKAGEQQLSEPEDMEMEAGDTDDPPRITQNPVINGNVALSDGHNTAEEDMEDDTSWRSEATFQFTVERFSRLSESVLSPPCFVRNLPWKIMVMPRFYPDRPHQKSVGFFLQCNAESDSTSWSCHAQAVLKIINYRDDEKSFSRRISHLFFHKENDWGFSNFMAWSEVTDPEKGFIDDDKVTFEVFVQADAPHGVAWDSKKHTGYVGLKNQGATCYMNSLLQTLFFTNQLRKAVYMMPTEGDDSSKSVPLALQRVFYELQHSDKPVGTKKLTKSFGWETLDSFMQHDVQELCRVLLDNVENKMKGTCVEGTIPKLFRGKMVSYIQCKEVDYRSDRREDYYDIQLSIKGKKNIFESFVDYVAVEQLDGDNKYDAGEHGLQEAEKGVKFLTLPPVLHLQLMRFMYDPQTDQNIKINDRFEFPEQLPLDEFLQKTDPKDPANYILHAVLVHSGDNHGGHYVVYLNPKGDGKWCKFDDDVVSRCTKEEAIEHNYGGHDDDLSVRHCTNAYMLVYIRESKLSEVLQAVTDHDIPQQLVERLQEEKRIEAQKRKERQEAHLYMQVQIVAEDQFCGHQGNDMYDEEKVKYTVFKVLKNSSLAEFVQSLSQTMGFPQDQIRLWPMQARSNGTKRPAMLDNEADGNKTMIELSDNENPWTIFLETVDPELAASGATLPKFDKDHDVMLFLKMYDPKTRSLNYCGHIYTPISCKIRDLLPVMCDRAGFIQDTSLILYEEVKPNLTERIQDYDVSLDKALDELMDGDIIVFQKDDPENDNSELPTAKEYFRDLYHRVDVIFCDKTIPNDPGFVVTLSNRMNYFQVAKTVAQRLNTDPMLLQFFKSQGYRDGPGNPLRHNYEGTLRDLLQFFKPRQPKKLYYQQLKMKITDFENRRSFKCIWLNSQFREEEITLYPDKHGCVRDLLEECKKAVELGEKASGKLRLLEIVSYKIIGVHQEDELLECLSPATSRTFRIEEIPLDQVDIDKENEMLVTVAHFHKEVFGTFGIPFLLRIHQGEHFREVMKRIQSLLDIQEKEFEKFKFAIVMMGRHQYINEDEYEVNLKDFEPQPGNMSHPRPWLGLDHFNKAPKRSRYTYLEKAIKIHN
UniProt Q96FW1, sequence (Q96FW1 whole entry): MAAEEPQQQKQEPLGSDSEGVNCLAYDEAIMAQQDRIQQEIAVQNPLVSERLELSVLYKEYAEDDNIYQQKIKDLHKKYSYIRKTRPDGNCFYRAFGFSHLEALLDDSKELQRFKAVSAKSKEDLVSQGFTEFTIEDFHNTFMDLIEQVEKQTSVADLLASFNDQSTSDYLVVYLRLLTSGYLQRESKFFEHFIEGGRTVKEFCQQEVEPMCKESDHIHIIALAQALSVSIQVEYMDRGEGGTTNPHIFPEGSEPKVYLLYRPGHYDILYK
UniProt P15374, sequence (P15374 whole entry): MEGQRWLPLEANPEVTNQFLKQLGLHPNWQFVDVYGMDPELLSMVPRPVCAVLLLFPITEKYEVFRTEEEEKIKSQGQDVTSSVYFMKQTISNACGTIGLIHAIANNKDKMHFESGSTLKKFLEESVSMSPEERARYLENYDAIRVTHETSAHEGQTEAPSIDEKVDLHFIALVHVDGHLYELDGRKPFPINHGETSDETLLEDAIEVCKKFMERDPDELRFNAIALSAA
UniProt O75317, sequence (O75317 whole entry): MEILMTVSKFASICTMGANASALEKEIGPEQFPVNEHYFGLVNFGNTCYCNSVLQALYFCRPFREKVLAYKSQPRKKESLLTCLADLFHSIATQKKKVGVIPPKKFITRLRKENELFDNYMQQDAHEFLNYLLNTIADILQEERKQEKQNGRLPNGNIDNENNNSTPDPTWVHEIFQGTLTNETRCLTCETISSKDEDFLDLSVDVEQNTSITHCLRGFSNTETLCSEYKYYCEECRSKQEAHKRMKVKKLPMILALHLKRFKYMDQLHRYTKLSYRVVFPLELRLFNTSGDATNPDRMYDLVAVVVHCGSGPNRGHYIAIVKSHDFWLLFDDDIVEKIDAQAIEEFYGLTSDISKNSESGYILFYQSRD

Compound in the first assay: ClCC(=O)NC1(CCCC1)C#N
As to the kind of experiment: log2 ratio of Biotin-Ahx-Ub-VS probe labelling (compound/DMSO); higher = less target engagement, active = hit call of the paper (q ≤ 0.05, log2 ratio ≤ -1). To be noted: compound concentration: 50uM; treatment time: 3 h. The procedure: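 Round 2 competitive ABPP in HEK293T lysate. Compounds were tested at 50 and 200 µM for 3 h, followed by Biotin-Ahx-Ub-VS enrichment and diaPASEF LC-MS/MS. Values are the average log2 ratio (compound/DMSO) from an unpaired t-test (n=3 treated, n=26 DMSO).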
As for USP8 (UniProt P40818), the “log2 ratio of Biotin-Ahx-Ub-VS probe labelling” value (from here on “log2 ratio”) is -0.191.
On the same count and under the same terms, to UniProt O00487 belongs 0.252; to EIF3F (UniProt O00303), 0.000219; to USP7 (UniProt Q93009), -0.163.
On the same count and under the same terms, the result for UniProt Q70EL2 reads -0.267; that for USP12 (UniProt O75317), -0.429; that for PRPF8 (UniProt Q6P2Q9), -0.0469.
The same measure, in the same setting: to UniProt Q8TE49 belongs -0.765; to USP36 (UniProt Q9P275), -0.292.
For the target BAP1 (UniProt Q92560), the “log2 ratio” value is -1.04 (active).
Still for that read-out and setting: the result for USP5 (UniProt P45974) reads -0.165; that for USP22 (UniProt Q9UPT9), 0.0772; that for USP14 (UniProt P54578), 0.0754.
Same read-out and setting: to UCHL3 (UniProt P15374) belongs -0.252; to OTUB1 (UniProt Q96FW1), -0.00568; to USP24 (UniProt Q9UPU5), -0.0634.
Same read-out and setting: to USP39 (UniProt Q53GS9) belongs 0.213; to UniProt Q9P2H5, -0.223.
Turning to COPS5 (UniProt Q92905), the “log2 ratio” value was 0.531.
Still for that read-out and setting: to UniProt P51784 belongs 0.0618.

Still in this assay, the particulars now being: compound concentration: 200uM; treatment time: 3 h.
Regarding USP8 (UniProt P40818), the “log2 ratio” value was -0.0614.
Consider UniProt O00487, for which the “log2 ratio” value was 0.0206.
The same measure, in the same setting: the result for EIF3F (UniProt O00303) reads 0.192.
Still for that read-out and setting: to USP7 (UniProt Q93009) belongs -0.0621; to UniProt Q70EL2, 0.248; to USP12 (UniProt O75317), 0.0646.
The same measure, in the same setting: the result for PRPF8 (UniProt Q6P2Q9) reads -0.0301; that for UniProt Q8TE49, -1.08 (active).
USP36 (UniProt Q9P275): the “log2 ratio” value was -0.22.
The same measure, in the same setting: to BAP1 (UniProt Q92560) belongs -2.81 (active); to USP5 (UniProt P45974), -0.145.
Turning to USP22 (UniProt Q9UPT9), the “log2 ratio” value was -0.266.
On the same count and under the same terms, to USP14 (UniProt P54578) belongs 0.244; to UCHL3 (UniProt P15374), -0.294; to OTUB1 (UniProt Q96FW1), 0.00171.
The same measure, in the same setting: to USP24 (UniProt Q9UPU5) belongs -0.175; to USP39 (UniProt Q53GS9), -0.0479; to UniProt Q9P2H5, -0.102.
COPS5 (UniProt Q92905): the “log2 ratio” value is 0.0873.
The same measure, in the same setting: to UniProt P51784 belongs 0.0228.

Source of the values: the supplement of paper PMC11732987, “Enantioselective OTUD7B fragment discovery through chemoproteomics screening and high-throughput optimisation” (Communications Chemistry, 2025).
